# From ChEMBL document CHEMBL3433997, “St. Jude Leishmania screening dataset” (2016)
# Target: Hexose transporter 1 (Plasmodium falciparum) (UniProt O97467)
# Assay: ST_JUDE_LEISH: Cytotoxicity at 2uM final concentration against transgenic Leishmania Mexicana promastigotes LmPfHT that are glucose transport deficient and complemented with the Plasmodium falciparum hexose transporter. Activity is measured by DNA content using SYBR green in vitro
# Format: functional
row,SMILES,inhibition
1,CCCCc1cc(N2CCC(NC(C)=O)C2)nc(Nc2ccc(C)cc2)n1 (stereo not given),2.45%
2,O=C(/C=C/c1ccc(Cl)c(Cl)c1)NCCCCCN1CCC(NC(=O)Nc2ccc(OC(F)F)cc2)CC1,-0.5%
3,COc1ccc2nccc(NCC3(O)CCN(CC(O)c4ccc5c(c4)NC(=O)CS5)CC3)c2n1 (stereo not given),2.49%
4,CNC(=O)C(NC(=O)c1ccccc1C(=O)OC)c1ccccc1 (stereo not given),0.32%
5,CCCC(CNCc1cccc(C)c1)CNc1cc(=O)c2ccccc2[nH]1 (stereo not given),11.9%
6,CCC(C(=O)Nc1ccccc1)n1nc(-c2ccc(C)c(S(=O)(=O)N3CCCCC3)c2)ccc1=O (stereo not given),4.1%
7,NOCCCOc1ccc(Cl)cc1,3.73%
8,O=C(Nc1ccc(Cl)c(Cl)c1)N[C@H]1CCN(CCCCCNC(=O)C2CC2c2ccc(Cl)c(Cl)c2)C1 (stereo not given in full),8.71%
9,Cn1nc(-c2ccc(CNC3CCc4ccccc43)cc2)c2cnc(NCCN3CCCC3)nc21 (stereo not given),3.09%
10,COC(=O)C1=CNC=C(C(=O)OC)C1c1ccc(Cl)c([N+](=O)[O-])c1,8.44%
11,CC(=O)Nc1ncc(C(=O)Nc2ccc(-c3cccc(-c4nc5cc(C(F)(F)F)ccc5[nH]4)c3)cc2)s1,-2.1%
12,Fc1ccc(C(OCC2CCCN(Cc3cccc4cccnc34)C2)c2ccc(F)cc2)cc1 (stereo not given),0.62%
13,O=C(Nc1cccc(CN2CCCN(Cc3ccc(F)cc3)CC2)c1)c1ccc(Cl)c(Cl)c1,4.15%
14,COc1ccc(NC(=O)Nc2cc(C)nc3ccccc23)cc1Cl,8.02%
15,CC(C)COc1ccc(Cl)cc1Cc1ccc(-c2nc3cc(CCN(C)C)ccc3[nH]2)o1,4.3%
16,COc1ccc(N2CCN(CCCCNC(=O)c3ccc(NC(=O)c4cccc(Cl)c4)cc3)CC2)c(OC)c1,0.48%
17,Cc1nc(N)nc(N)c1CCCOc1ccccc1Cl,27.9%
18,Cc1noc(-c2ccc(O)cc2O)c1-c1ccc2c(c1)OCCCO2,0.09%
19,CCN1CCC(N(Cc2ccc(-c3ccc(C(F)(F)F)cc3)cc2)C(=O)Cn2c(CCc3cccc(F)c3F)cc(=O)c3c2CCCC3)CC1,0.64%
20,CN1CCN(CCCN(Cc2cccc(-c3cccc(CNC4CCCC4)c3)c2)C(=O)/C=C/c2ccccc2)CC1,-0.02%

row,SMILES,inhibition
1,C=CCN1C(=O)CN(S(=O)(=O)c2ccc(-n3nc(C)cc3C)cc2)C1=S,3.89%
2,c1ccc(Oc2ccc(Nc3nc(NCCc4c[nH]cn4)nc(NC4CCCC4)n3)cc2)cc1,5.86%
3,Cc1cccc2nc(-c3ccc(-c4cccc(NC(=O)Nc5cccc(C#N)c5)c4)cc3)[nH]c12,-0.19%
4,CC(=O)Nc1nc(C(=O)Nc2ccc(-c3cccc(-c4nc5cc(C(F)(F)F)ccc5[nH]4)c3)cc2)cs1,2.2%
5,CN(C)C1CCN(CC#Cc2cc3ncnc(Nc4ccc(OCc5cccc(F)c5)c(Cl)c4)c3s2)CC1,0.49%
6,Cc1cc(NCCCN2CCCC2=O)n2c(nc3ccccc32)c1C#N,3.33%
7,Cc1cccc2nc(O)c([N+](=O)[O-])c(O)c12,1.72%
8,Cc1cc(O)c(CN(C)Cc2ccc3c(c2)OCO3)cc1C(C)C,-1.41%
9,CC(=O)Nc1ccc(NC(=O)c2cc(-c3ccc(C)cc3O)n[nH]2)cc1,7.7%
10,CCc1ccc(NC(=O)c2cccc(CN3CCCN(Cc4cccc(O)c4)CC3)c2)cc1,3.08%
11,O=C(Cc1c[nH]cn1)Nc1cccc(-c2ccc(-c3nc4ccccc4[nH]3)cc2)c1,3.82%
12,COc1ccc(NS(=O)(=O)c2ccc(Oc3nc(C)nc4sc5c(c34)CCCC5)cc2)cc1,3.7%
13,Cc1nc2c(Nc3nc(-c4ccncc4)cs3)ncnc2n1-c1ccccc1Cl,38.8%
14,COc1cccc(-c2csc(C(=O)NC3CCCCN(Cc4ccc(C(C)(C)C)cc4)C3)c2)c1 (stereo not given),7.61%
15,Cc1ccc(C(=O)Nc2ccc(-c3nc4ccccc4[nH]3)cc2)cc1S(=O)(=O)N1CCOCC1,1.71%
16,COc1ccc(CON2C(=N)N=C(N)NC2(C)C)cc1OC,-1.38%
17,N#Cc1ccc(NC(=O)NC2CCN(CCCCCNC(=O)/C=C/c3ccc(Cl)c(Cl)c3)CC2)cc1,3.17%
18,NC1=NC(c2ccccc2)(c2ccccc2)C(=O)N1CCCCc1ccccc1,0.44%
19,Nc1oc2c(CN3CCCCCC3)c(O)ccc2c(=O)c1-c1nc2ccccc2s1,6.76%
20,Cc1cc(C(=O)NC2CCN(CC3(c4ccccc4)CCCCC3)CC2)on1,0.59%
